Shown are actives, neighbours in structure and some others; about 1.2% of the full set was active somewhere.
Avidin fluor: avidin bead compound fluorescence profile; Avidin beads, compound fluorescence 488/530 nm, flow cytometry; hits give high values; fluorescence (KMESF) at 10 µM; 220,000 compounds, 0.38% hits; AID 1775; in the data active = fluorescence above about 47
RGS16-Gao: RGS16-Galphao interaction regulator (human); O15492+P09471; bead-based flow cytometry RGS16-Galphao binding, fluorescence; actives lie on both sides; binding response (% of control), % at 10 µM; 220,000 compounds, 0.38% hits; call rule not given here;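 note: Galphao activated by GDP with aluminum fluoride before binding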
Target sequence (O15492 whole entry, looked up): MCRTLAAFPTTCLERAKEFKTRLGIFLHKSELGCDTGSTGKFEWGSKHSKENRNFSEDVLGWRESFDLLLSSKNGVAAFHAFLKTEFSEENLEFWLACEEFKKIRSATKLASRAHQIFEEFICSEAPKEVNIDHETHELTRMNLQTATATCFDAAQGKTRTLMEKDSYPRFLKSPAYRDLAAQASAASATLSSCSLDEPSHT
Target sequence (P09471 whole entry, looked up): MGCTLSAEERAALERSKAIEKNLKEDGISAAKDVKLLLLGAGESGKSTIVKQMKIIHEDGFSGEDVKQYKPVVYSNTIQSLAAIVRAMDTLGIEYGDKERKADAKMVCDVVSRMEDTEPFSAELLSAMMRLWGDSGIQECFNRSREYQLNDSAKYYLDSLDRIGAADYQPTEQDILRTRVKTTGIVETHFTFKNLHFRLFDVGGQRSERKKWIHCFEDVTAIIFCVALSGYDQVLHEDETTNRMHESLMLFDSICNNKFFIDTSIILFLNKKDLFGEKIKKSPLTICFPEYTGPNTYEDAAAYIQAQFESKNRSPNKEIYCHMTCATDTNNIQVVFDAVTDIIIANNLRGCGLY
RGS4-Gao reg: modulates binding of RGS4 to human Galphao | 220,000 compounds, 0.33% hits | Multiplexed bead flow cytometry; actives lie on both sides | binding response (% of control), % at 10 µM | AID 1415 | P09471; in the data active = binding response below about 49% or above about 150%; inactive = in between;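 note: fluorescent Galphao activated with aluminum fluoride binding bead-coupled RGS4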
RGS8-Gao: modulates binding of RGS8 to human Galphao | P09471 | multiplexed bead flow cytometry; actives lie on both sides | response (percent of control binding), % at 10 µM | 220,000 compounds, 0.34% hits | AID 1423; in the data active = response below about 60% or above about 140%; inactive = in between;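 note: Galphao activated as the GDP aluminium fluoride complex binding bead-coupled RGS8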
RGS7-Gao: regulators of human RGS7-Galphao interaction; P09471; Multiplexed bead flow cytometry, RGS7-Galphao binding; actives lie on both sides; binding response (% of control), % at 10 µM; 220,000 compounds, 0.35% hits; in the data active = binding response below about 49% or above about 150%; inconclusive = no clear call, values can overlap the other calls; inactive = in between;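 note: fluorescent Galphao held in activated GDP-AlF4 state binding bead-coupled RGS7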
GSH fluor: GSH bead compound fluorescence profile. GSH beads flow cytometry, compound fluorescence 488/530 nm; hits give high values. fluorescence (KMESF) at 10 µM. 190,000 compounds, 0.25% hits. AID 1776; in the data active = fluorescence above about 89;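 note: glutathione beads carrying GST-tagged Bcl family fusion proteins plus one bare bead set; values are compound well signal with DMSO vehicle wells as background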
* marks the source's active call; other numbers are inactive results; ? = inconclusive; . = no result given.

SMILES	Avidin fluor	RGS16-Gao	RGS4-Gao reg	RGS8-Gao	RGS7-Gao	GSH fluor
Cc1sc2nc(CN(C(=O)NC3CCCCC3)C3CCCC3)[nH]c(=O)c2c1C	56*	147	129	98	136	16
O=C(COc1cccnc1[N+](=O)[O-])c1ccc(Cl)s1	6	99	93	96	?	.
Nc1cc(=O)[nH]c(SCc2ccc(Cl)cc2)n1	50*	104	105	103	110	19
O=C(CCC(=O)c1ccccc1)NCc1ccccc1	5	101	101	101	?	.
Cc1ccc(S(=O)(=O)N2CCCOC2CNC(=O)C(=O)NC2CCCCC2)cc1 (stereo not drawn)	11	110	112	104	106	70
COc1ccc(C2C(C(C)=O)=C(O)C(=O)N2c2nccs2)c(OC)c1 (stereo not drawn)	13	102	99	99	?	11
Cc1ccnc2nc(C(=O)Nc3nccs3)nn12	6	106	99	100	102	253*
CS(=O)(=O)N1CCN(c2ccccc2F)CC1	8	83	98	97	93	32
O=C(NCCc1c[nH]c2ccccc12)c1ccc(-n2cnnn2)cc1	67*	169	147	106	133	26
O=C(NC1(C(F)(F)F)NC(=O)N(Cc2ccccc2)C1=O)c1cccnc1 (stereo not drawn)	6	103	106	101	103	31
CCCCSc1ncc(C(=O)OCC)c(N)n1	4	101	101	102	96	129*
Cc1c(N=Cc2ccc[nH]2)c(=O)n(-c2ccccc2)n1C	56*	93	99	95	106	20
CO/N=C/CC(=O)c1cnc(-c2ccc(Cl)cc2)s1	11	96	100	98	93	10
CSc1c[n+]2c(n1C)CCC2	52*	108	106	101	113	11
CCc1cccc(CC)c1NC(=O)COC(=O)CC1c2ccccc2CCN1S(=O)(=O)c1ccccc1 (stereo not drawn)	78*	97	104	98	128	12
Cc1cc(NC(=O)CSc2nc3c(c(=O)n2-c2ccc(Br)cc2)SCC3)no1	5	36	86	82	92	16
Cc1ccc(C(=O)NC2CCc3ccccc3C2=O)cc1 (stereo not drawn)	16	90	90	94	92	16
O=C(O)CCNc1cc2ccccc2cc1C(=O)O	6	92	105	96	102	255*
O=C1CCc2cc(S(=O)(=O)NC(Cc3ccccc3)C(=O)NCCC3=CCCCC3)ccc2N1 (stereo not drawn)	54*	102	106	97	143	20
O=C(COC(=O)Cc1cccc(C(F)(F)F)c1)Nc1ccc2c(c1)OCCO2	14	92	87	93	81	9
CNc1nc(-c2ccc3c(c2)CCN3C(=O)c2ccc(F)cc2)cs1	12	109	103	102	100	13
Cc1ccc(C(=O)N2CCN(c3cnn(C)c(=O)c3Cl)CC2)cc1	9	101	101	102	100	17
Nc1nonc1/C(=N/O)N1CCN(CCO)CC1	9	101	102	98	98	261*
CN1CCN(/C(=N\O)c2nonc2N)CC1	5	108	99	103	97	24
Cc1ccc(C)c(/C=N/Nc2nc3ccccc3c(=O)n2O)c1	7	92	92	93	?	.
SMILES	Avidin fluor	RGS16-Gao	RGS4-Gao reg	RGS8-Gao	RGS7-Gao	GSH fluor
CC1=C(C(=O)OCC(C)C)C(c2cccc(F)c2)N2C(=O)C(C)SC2=N1 (stereo not drawn)	10	105	102	105	101	12
OCC#CCSc1nnc(-c2ccncc2)o1	17	100	102	101	100	251*
O=C1N=c2ccc(Br)cc2=C1c1sc(=S)n(NS(=O)(=O)c2ccccc2)c1O	7	97	97	100	96	12
CC(=O)c1cc(C#N)c(SCC(=O)OC(C)C)nc1C	9	101	99	103	97	17
O=C(O)c1cc([N+](=O)[O-])cc2c1nnn2O	22	105	100	103	106	12
COc1ccc(NC2(c3ccc(Cl)cc3)C(=O)c3ccccc3C2=O)cc1	10	100	98	101	100	8
CCC(=O)NC(Nc1ncc(C)s1)(C(=O)OC)C(F)(F)F (stereo not drawn)	8	104	103	103	102	124*
CCCCSc1nc2c(cnn2-c2ccccc2)c(=O)n1N	61*	102	101	101	129	17

Assay outcomes from PubChem BioAssay.
